HT1080 IDH1KD tx = kills HT-1080 cells with IDH1 knockdown | HT-1080 IDH1 knockdown viability, ATP luminescence, 48 h | Potency, µM (top dose mostly 46.1 µM), without a hit: top-dose activity, negative = toxicity, hits mostly cytotoxic | hit rate 2% among 360,000;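 also: 0% = DMSO wells and -100% = cell-free medium wells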
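Cytotoxicity counter-line: IDH1KD HT-1080, 48 h, CellTiter-Glo. Curves classed by r2, magnitude and activity.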
KB-3-1 cytotox = kills parental KB-3-1 adenocarcinoma cells. KB-3-1 viability, CellTiter-Glo ATP luminescence, 72 h. Potency, µM (highest dose often 46.1 µM), hits mostly cytotoxic. hit rate 1.4% among 400,000. AID 1347075; also: nearly all actives have a fitted effect of over 60% in size
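Using CellTiter-Glo luminescence, growth of non-resistant KB-3-1 adenocarcinoma cells is assessed 72 h after pin-tool compound addition at 37 °C. Normalized responses across the concentration series yield fitted curves.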
KB-V1 MDR tox = kills drug-selected multidrug resistant KB-V1 cells; KB-V1 MDR cells viability, CellTiter-Glo, 72 h; Potency, µM (top dose mostly 46.1 µM), hits mostly cytotoxic; hit rate 3.4% among 400,000; also: nearly all actives have a fitted effect of over 60% in size
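Drug-selected KB-V1 cells, grown in DMEM lacking phenol red with 10% FBS, receive compound titrations; after three days at 37 degrees C, surviving cell ATP is quantified by CellTiter-Glo luminescence and responses normalized and curve-fitted.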
HT1080-NT tox = kills 2HG-producing HT-1080-NT fibrosarcoma cells | HT-1080-NT fibrosarcoma viability, CellTiter-Glo ATP luminescence, 48 h | hit rate 1.6% among 360,000 | Potency, µM (series often up to 46.1 µM), without a hit: at the highest dose activity, negative = less viability, actives largely listed as cytotoxic;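 also: NT is the 2HG producing partner of a matched IDH1 knockdown line; 0% = DMSO-treated cells and -100% = media-only wells without cells; nearly all actives have a fitted effect of over 55% in size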
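Toxicity toward the 2HG-producing NT line was scored as %Activity, normalised to DMSO and no-cell wells, from CellTiter-Glo luminescence after 48 hours' treatment.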
Active calls of the source: *; i = inactive; ? = inconclusive; . = not tested or not shown. An excerpt weighted towards active compounds, which were near 5.7% of everything screened. Calls follow the shape of the dose curve; as a rule, active = well fitted curve in the direction sought with a large enough effect; inconclusive = small, poorly fitted or top-dose-only effect, or another doubt; inactive = no such curve, though single readings can be large; an effect the other way counts as inactive or inconclusive. Unless noted, % is scaled to controls: 0 for no effect and ±100 for the full control effect; potency is read from the fitted curve at half-maximal effect.

SMILES | HT1080 IDH1KD tx | KB-3-1 cytotox | KB-V1 MDR tox | HT1080-NT tox
COc1ccccc1NC(=O)CN1CCN(CC(=O)Nc2ccc(Cl)c(C(F)(F)F)c2)CC1 | 23.1µM* | ? | ? | ?
COc1ccc(NC(=O)CSc2nc3c([nH]c4ccccc43)c(=O)n2-c2ccccc2)c(OC)c1 | . | i | i | .
COc1cc(C(C)=O)ccc1Oc1ncnc2c1cnn2-c1ccccc1 | 9.6% | i | 14.6µM* | 1.0%
COc1cc(OC)c(/C=C/c2c3ccccc3cc[n+]2C)c(OC)c1 | . | ? | i | .
Cc1ccc(NC(=O)CN2C(=O)C(C)Oc3ccccc32)nc1 (configuration not stated) | ? | i | 14.6µM* | 7.7%
CCCc1nc2c(=O)n(C)c(=O)nc-2n(C)n1 | 2.06µM* | 4.61µM* | 7.31µM* | 3.66µM*
O=C(c1cccs1)N1CCCC1 | 7.4% | i | i | 7.5%
O=S(=O)(Nc1cccc(-c2ccc(N3CCOCC3)nn2)c1)c1ccc(F)c(C(F)(F)F)c1 | . | i | ? | .
COc1ccc(NC(=O)CC2C(=O)N(c3ccc(OC)cc3)C(=O)N2CCc2cccs2)cc1 (configuration not stated) | 7.8% | i | 14.6µM* | -0.1%
O=c1cc2oc3cc(O)c(O)cc3c(-c3ccccc3[N+](=O)[O-])c-2cc1O | 20.6µM* | i | ? | 14.6µM*
COC(=O)c1[nH]c(C)c(/C(O)=C2\C(=O)C(=O)N(CCN3CCOCC3)C2c2cccs2)c1C (configuration not stated) | 23.6% | i | i | 14.2%
CCCn1c(CCC(=O)Nc2cc(OC)cc(OC)c2)nc2cccnc21 | . | i | i | .
COc1ccc(-n2cc(C(=O)OCc3ccc(F)c(F)c3)c3ccccc3c2=O)cc1 | . | i | i | .
COc1ccc(C2NN=C(c3c[nH]c4ccccc34)C2O)cc1 (configuration not stated) | -6.2% | i | i | -12.8%
Cc1ccc(-c2nnc(Sc3nc4ccccc4o3)c3ccccc23)cc1 | 11.2µM* | i | i | ?
Nc1nc(Nc2ccccc2)nc2ccccc12 | 20.6µM* | ? | ? | ?
CCOc1cc(C(=O)N2CCN(C/C=C/c3ccccc3)CC2)cc(OCC)c1OCC | -13.3% | i | ? | -3.6%
OC1CN=C2CCCc3c2n(c2ccc(Cl)cc32)C1 (configuration not stated) | -12.7% | ? | i | -30.0%
CCOC(=O)c1sc2nc(CSc3ccccc3)nc(NCCN(C)C)c2c1C | ? | i | i | 18.4µM*
COc1ccc(-c2cn[nH]c2-c2ccc(OCc3ccccc3F)cc2O)cc1OC | 18.4µM* | ? | 18.4µM* | 29.1µM*
CCN1CCCC1CNC(=O)c1cc2c(-c3cccc(OC)c3)nn(C)c2s1 (configuration not stated) | ? | i | i | 20.6µM*
COC(=O)c1ccccc1NC(=O)c1ccc(-c2nc(COc3ccccc3)c(C)o2)cc1 | . | i | i | .
CCOC(=O)N1CCN(C(=O)c2ccccc2-c2ccccc2)CC1 | 7.31µM* | 4.61µM* | 4.61µM* | 10.3µM*
CN(C)Cc1c(C(=O)N/N=C/c2ccccc2OCc2c(F)cccc2Cl)nnn1-c1nonc1N | 8.2µM* | ? | ? | 11.6µM*
O=C(O)c1ccc(C2NCC(c3ccccc3Cl)c3c2[nH]c2ccccc32)cc1 (configuration not stated) | -18.8% | i | i | -22.9%
SMILES | HT1080 IDH1KD tx | KB-3-1 cytotox | KB-V1 MDR tox | HT1080-NT tox
COc1ccc(C)cc1Nc1nc(N)c2ccccc2n1 | ? | i | i | ?
Cc1ccc(Cc2c(C3CCCCC3)nc3ccc(C)cn23)cc1 | ? | i | i | ?
CCCCn1nc(NC(=O)c2cccs2)c2cc3ccccc3nc21 | ? | ? | 25.9µM* | ?
Cc1ccc2c(c1)S/C(=C/c1ccc[n+](CCO)c1)N2C | ? | 2.59µM* | i | -16.8%
O=C(N/N=C/c1c[nH]c2ccccc12)c1cccc([N+](=O)[O-])c1 | 1.5% | i | i | 0.8%
COc1ccc(CCNc2oc(-c3cccc4ccccc34)nc2P(=O)(OC)OC)cc1OC | 0.1% | i | 11.6µM* | -1.1%
CCOC(=O)[C@]12CCCC=C1N(Cc1cccc3ccccc13)C(=O)[C@H](CC(=O)NCc1cccc3ccccc13)C2 | -28.1% | i | ? | -10.4%
Cc1sc2ncnc(N3CCN(C(=O)c4ccco4)CC3)c2c1C | -27.2% | ? | 18.4µM* | -26.0%
CC(=O)Nc1ccc(S(=O)(=O)NNC(=O)c2ccc([N+](=O)[O-])cc2)cc1 | -1.5% | i | ? | 0.5%
CC(C)c1cc(C(=O)NNC(=S)NCc2ccco2)c(O)c(C(C)C)c1 | 16.4µM* | i | i | ?
CN(C)C(CNC(=O)c1ccc(-c2ccccc2)cc1)c1ccccc1 (configuration not stated) | 16.4µM* | i | i | 16.4µM*
Nc1ccccc1C(=O)NNC1=C(C(=O)C(F)(F)F)CCC1 | ? | ? | i | -21.3%

From PubChem BioAssay
